Screening results from PubChem.
Sampled rows, rich in hits. Any-hit rate of the full collection: about 2.8%.
a7 integrin act: activates integrin-mediated alleviation for muscular dystrophy | 350,000 compounds, 0.064% hits | alpha7betagal myoblasts, beta-gal FDG fluorescence, 48 h | Potency, µM (top dose mostly 38.3 µM), without a hit: at the top dose activation, usual class: activators | AID 624291;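 further: potency means the concentration at half of the fitted maximal effect; 100% = response of the positive control SU9516; nearly all actives have a fitted effect of over 60% in size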
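Alpha7betagal+/- myoblasts (passage 13) were plated 16-24 hr, then exposed to compounds (1:260 dilution of DMSO stock) for 48 hours at 37C. After MPER lysis, β-galactosidase reporter activity was read as FDG fluorescence (ex 480/em 540) after 30 minutes.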
CBFb-RUNX1 inh: blocks binding between human CBF-beta and RUNX1. Q01196+Q13951. AlphaScreen CBFb-His/RUNX1-biotin binding, biochemical. Potency, µM (doses to about 59.8 µM), without a hit: top-dose activity, negative = inhibition, most hits filed as inhibitors. 230,000 tested, under 10 active. AID 1477; further: % of control where 0% means no effect
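Inhibition was taken as any reduction in AlphaScreen signal from the CBF-beta–RUNX1 pair (His and biotin tags, 30 nM each), measured after compound (15 min) and bead (90 min) incubations at room temperature.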
MBNL1-CUG inh: MBNL1-poly(CUG) RNA binding inhibition; 280,000 compounds, 0.036% hits; Potency, µM (doses to about 57.5 µM), without a hit: top-dose activity change, negative = inhibition, hits mostly inhibitors; TR-FRET MBNL1-His/biotin-(CUG)12 binding, 665/545 ratio; Q9NR56; active means well fitted inhibition curve with a large enough effect in the signal ratio, with a control signal flat, not every such curve was filed as active; inconclusive means small, poorly fitted or top-dose-only effect, or effect the other way, or a change in a side signal; inactive means no such curve, though single readings can be large or run the other way; the % refers to the signal ratio; further: potency means the concentration at half of the fitted maximal effect; on the % scale 0 is the no-effect control and ±100 the full control effect
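Compounds (final 92 nM to 58 uM) are added to His-tagged MBNL1 and biotin-(CUG)12, then terbium anti-His antibody and streptavidin-XL665 (5 nM final). After 60 min at room temperature, the 665/545 nm ratio is read.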
DRD3 agonist: agonists of human D3 dopamine receptor; P35462; D3R DiscoveRx beta-arrestin cells, luminescence, 90 min; max activation, %; 410,000 compounds, 0.58% hits; in the data active means max activation above about 30%; further: 0% is about no effect
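Cells at 1500/well, incubated overnight, then treated with pinned compounds (dopamine as control) for 90 min at 37 degrees C. DiscoveRx reagent added for 30 - 60 minutes at room temperature; luminescence read.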
PTHR1 ag: PTHR1 (human) receptor agonism. HEK293 GP2 PTHR1 cells, GloSensor cAMP luminescence, 1 h. Q03431. AID 743266. Potency, µM (titrated, usually from 115 µM), without a hit: at the highest dose activation, most hits filed as activators. 410,000 compounds, 0.075% hits; further: potency means the concentration at half of the fitted maximal effect; nearly all actives have a fitted effect of over 55% in size
Target sequence (Q03431 whole entry, looked up): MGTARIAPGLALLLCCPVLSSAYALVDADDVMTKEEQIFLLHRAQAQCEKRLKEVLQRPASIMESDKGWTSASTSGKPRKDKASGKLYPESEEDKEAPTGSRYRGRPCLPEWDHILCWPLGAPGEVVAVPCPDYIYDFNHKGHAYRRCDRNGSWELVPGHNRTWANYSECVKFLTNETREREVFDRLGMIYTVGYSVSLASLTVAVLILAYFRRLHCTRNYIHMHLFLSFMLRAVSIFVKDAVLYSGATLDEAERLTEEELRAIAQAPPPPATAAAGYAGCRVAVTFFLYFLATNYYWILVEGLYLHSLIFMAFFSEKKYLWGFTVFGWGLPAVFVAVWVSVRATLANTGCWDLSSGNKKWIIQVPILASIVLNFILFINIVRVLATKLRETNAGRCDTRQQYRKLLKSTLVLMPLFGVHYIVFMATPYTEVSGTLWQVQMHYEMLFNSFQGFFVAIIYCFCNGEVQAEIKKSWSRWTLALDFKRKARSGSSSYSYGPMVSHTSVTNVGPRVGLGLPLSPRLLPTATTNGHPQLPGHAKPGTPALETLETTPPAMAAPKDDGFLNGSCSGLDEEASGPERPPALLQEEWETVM
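HEK-293-derived GP2 cells expressing PTHR1 and a GloSensor cAMP reporter, 3,000/well, plated overnight, given luciferin plus IBMX (each 0.5 mM as added) for 1 h at 37 °C, then compound for 1 h at 37 °C. Luminescence was read after 15 min at room temperature.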
D3 antag: blocks the human D3 dopamine receptor; 360,000 compounds, 2.5% hits; D3R cells, DiscoveRx beta-arrestin luminescence, antagonist mode; active compounds read low; P35462; max response, negative = inhibition, %; AID 652054; in the data active means max response below about -50%; inconclusive means no clear call, values can overlap the other calls; further: on the % scale 0 is the no-effect control and ±100 the full control effect
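Cells plated overnight at 1500 cells/well, then exposed to library compounds with dopamine controls for 90 minutes at 37 degrees C. DiscoveRx reagent added for 30–60 minutes at room temperature; luminescence read, quantitative HTS format.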
Numbers without * were called inactive; i = inactive; ? = inconclusive; / = not tested or not shown; [ ] = another dose, or the depositor's remark. Unless noted, the call rests on the fitted dose curve; in most records, active means well fitted curve in the direction sought with a large enough effect; inconclusive means small, poorly fitted or top-dose-only effect, or another doubt; inactive means no such curve, though single readings can be large; an effect the other way counts as inactive or inconclusive.

SMILES	a7 integrin act	CBFb-RUNX1 inh	MBNL1-CUG inh	DRD3 agonist	PTHR1 ag	D3 antag
N#Cc1c(Nc2ccccc2)[n+]([O-])c2ccc(Cl)cc2[n+]1[O-]	-19%	/	/	-23	i	-55*
COc1ccccc1CNS(=O)(=O)CCNC1CC1	10%	/	/	32*	i	-3
CCOC(=O)N1CCN(C/C(C)=C/c2ccccc2)CC1	-24%[7.66 µM]	7%	-22%	-10	i	?
CSc1ccc(CN2C(=O)C(C)ON=C2c2ccccc2F)cc1 (stereo not drawn)	/	/	/	-5	-7%	-16
CCn1c(C)nc2cc(-c3nnc(-c4c(-c5ccccc5)noc4C)o3)ccc21	-24%	0%	3%	41*	-14%[57.5 µM]	87
O=C1/C(=C/c2ccccc2)CN(C(=O)CCN2CCOCC2)C/C1=C\c1ccccc1	-49%	/	/	-19	-95%	-77*
C=CCn1cc(/C=N/Nc2nc3ccccc3[nH]2)c2ccccc21	-24%	?	-9%	-32	-3%	-70*
COc1ccc(-c2cc3c(o2)CCCC3OCCN2CCOCC2)cc1 (stereo not drawn)	/	/	/	-4	-17%	-7
Cc1cc(C)n(-c2cccc(F)n2)n1	14%	4%	-6%	4	i	-6
CCOC(=O)c1c(C)[nH]c(CCC(=O)Nc2ccccc2C(=O)OC)c1C	/	/	/	6	-3%	/
Oc1ccc2ccccc2c1/C=C/c1ccc2c(Br)cc(Br)c(O)c2n1	-22%	/	/	-17	-9%	-104*
COc1ccccc1OCC(O)COC(N)=O (stereo not drawn)	/	8%	9%	-20	i	4
CO[C@@H]1COC(=O)[C@H](C)NC(=O)[C@@H](C)COC(=O)[C@H](C)NC(=O)C/C=C\[C@H]1C	/	23%[13.1 µM]	/	/	/	/
O=C(Cn1ncc(Cl)c(Cl)c1=O)NC(=O)NC1CCCCC1	-5%	/	/	-13	i	-68*
O=C(CCN1CCN(c2ccccc2)CC1)NNC(=O)Cc1ccccc1Cl	-29%	/	/	6	i	?
CCC(c1nnnn1C1CCCC1)N1CCN(Cc2ccccc2)CC1 (stereo not drawn)	0%	6%	-9%	-25	-16%[57.5 µM]	-65*
Cc1nc2c(OCc3ccc(OC(F)F)cc3)cccn2c1N(C)C(=O)CCC1CCCC1	/	/	/	3	-49%	31
C[C@H](CO)N1C[C@H](C)[C@@H](CN(C)C(=O)NC2CCCCC2)Oc2ccc(NC(=O)Nc3ccc(C(F)(F)F)cc3)cc2C1=O	-4%	/	/	54*	15%	29
CCN(CCCNC(=O)CN1N=C(c2ccccc2)CCC1=O)c1cccc(C)c1	/	/	/	41*	i	/
OCCC1CN(Cc2cnc(-c3cccc4ccccc34)nc2)CCN1C1CCCCC1 (stereo not drawn)	-56%	-4%	12%	-8	-7%	-12
N#Cc1cccc(NC(=O)COC(=O)Cn2nc(-c3ccccc3)oc2=O)c1	20%	/	/	-4	?	-23
CN1CCN(CCCNC(=O)c2ccc(CSCc3cccc(Cl)c3)o2)CC1	-41%	-5%	0%	-10	i	6
Cc1cccc(C(=O)NCC(c2cccs2)N2CCOCC2)c1 (stereo not drawn)	18%	/	/	-8	i	-58*
CC(C)(C)n1nnnc1C(c1ccccc1)N1CCCN(Cc2ccc(F)cc2)CC1 (stereo not drawn)	/	/	/	-13	-31%	-105*
COc1ccc(S(=O)(=O)NCc2ccc(C(=O)NCCN(C)Cc3ccccc3)cc2)cc1	/	/	/	-18	i	-62*
CCOC(=O)N1CCN(S(=O)(=O)/C=C/c2ccccc2)CC1	-11%	1%	2%	-1	0%	-2
NS(=O)(=O)c1ccc(CNC(=O)c2cc(-c3cccnc3)nc3ccc(Br)cc23)cc1	?	/	362%	-8	-11%	-5
CC(=O)CCC(=O)CNC(=O)CC[C@H]1O[C@@H](n2ccc(=O)[nH]c2=O)[C@H](O)[C@@H]1O	/	/	/	-3	1%	0
